Rows were chosen to be rich in hits. Some 18% of all compounds tested hit in one or more screens of this group.
TGFb SMAD3 inh: qHTS for Inhibitors of TGF-b | 410,000 tested, 1.2% active | Potency, µM (titrated, usually from 46.1 µM), without a hit: at the top dose activity, negative = inhibition, usual class: inhibitors | HepG2 CAGA-GFP TGF-b/SMAD3 reporter, GFP fluorescence, 18 h; TGF-beta stimulated, 500 pg/mL final; further: potency means the concentration at half of the fitted maximal effect; on the % scale 0 is the no-effect control and ±100 the full control effect; nearly all actives have a fitted effect of over 65% in size
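Using HEPG2 CAGA-GFP reporter cells at 1000 cells/well, we pinned test compounds, stimulated with recombinant TGF-beta (500 pg/mL final) and measured total well GFP after 18 h.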
TDP1 cell CPT: qHTS for Inhibitors of human tyrosyl-DNA phosphodiesterase 1 (TDP1): qHTS in cells in presence of CPT. chicken DT40 Tdp1-/-;hTDP1 cells + 20 nM CPT, ATP luminescence, 48 h. 420,000 tested, 12% active. Potency, µM (top dose mostly 46.2 µM), for the others: top-dose activity change, negative = growth inhibition, usual class: inhibitors; further: potency means the concentration at half of the fitted maximal effect; on the % scale 0 is the no-effect control and ±100 the full control effect; nearly all actives have a fitted effect of over 55% in size
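Chicken DT40 Tdp1-/- cells complemented with human TDP1, 400 cells/well, exposed to compounds plus 20 nM camptothecin for at least 48 h at 37 C; viability read as ATP content by CellTiter-Glo luminescence.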
HepG2 viability: qHTS for Inhibitors of TGF-b: Cytotox Counterscreen; HepG2 CAGA-GFP viability, ATP luminescence, 18 h; Potency, µM (doses to about 46.1 µM), for the others: at the highest dose activity change, negative = cytotoxicity, hits mostly cytotoxic; AID 588856, 2011; 410,000 tested, 0.76% active; further: potency means the concentration at half of the fitted maximal effect
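HepG2 CAGA-GFP cells (1000/well, DMEM with 1% FBS) received compound, then TGF-beta at 500 pg/mL final, and were incubated 18 hours at 37 degrees C. Viability was read by CellTiter-Glo luminescence. Media-only wells were set as complete cell-killing and DMSO as no toxicity.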
IL-1B inflam inh: qHTS for Inhibitors of Inflammasome Signaling: IL-1-beta AlphaLISA Primary Screen | THP-1 LPS/ATP IL-1B secretion, AlphaLISA, 16 h; stronger effect = lower value | activity change, % at 57.5 µM | 360,000 tested, 4.7% active | AID 743279, 2014; in the data active means activity change below about -50%; inconclusive means mostly about -30% to -49%; further: on the % scale 0 is the no-effect control and ±100 the full control effect
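THP-1 cells pretreated 1 hr with compounds (up to 57.5 uM final), then stimulated with LPS (250 ng/mL final) plus ATP (1.25 mM final); secreted IL-1B measured by AlphaLISA after 16 hr, decreased signal indicating inhibition.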
TDP1 block: qHTS Assay for Inhibitors of Tyrosyl-DNA Phosphodiesterase (TDP1); recombinant TDP1, AlphaScreen DNA substrate cleavage; Tyrosyl-DNA phosphodiesterase 1 (Homo sapiens), Q9NUW8; AID 485290, 2010; 350,000 tested, 0.28% active; Potency, µM (highest dose often 130 µM), inactives show at the highest dose activity change, negative = inhibition, most hits filed as inhibitors; further: potency means the concentration at half of the fitted maximal effect; on the % scale 0 is the no-effect control and ±100 the full control effect; nearly all actives have a fitted effect of over 40% in size
Target sequence (Q9NUW8 whole entry, looked up): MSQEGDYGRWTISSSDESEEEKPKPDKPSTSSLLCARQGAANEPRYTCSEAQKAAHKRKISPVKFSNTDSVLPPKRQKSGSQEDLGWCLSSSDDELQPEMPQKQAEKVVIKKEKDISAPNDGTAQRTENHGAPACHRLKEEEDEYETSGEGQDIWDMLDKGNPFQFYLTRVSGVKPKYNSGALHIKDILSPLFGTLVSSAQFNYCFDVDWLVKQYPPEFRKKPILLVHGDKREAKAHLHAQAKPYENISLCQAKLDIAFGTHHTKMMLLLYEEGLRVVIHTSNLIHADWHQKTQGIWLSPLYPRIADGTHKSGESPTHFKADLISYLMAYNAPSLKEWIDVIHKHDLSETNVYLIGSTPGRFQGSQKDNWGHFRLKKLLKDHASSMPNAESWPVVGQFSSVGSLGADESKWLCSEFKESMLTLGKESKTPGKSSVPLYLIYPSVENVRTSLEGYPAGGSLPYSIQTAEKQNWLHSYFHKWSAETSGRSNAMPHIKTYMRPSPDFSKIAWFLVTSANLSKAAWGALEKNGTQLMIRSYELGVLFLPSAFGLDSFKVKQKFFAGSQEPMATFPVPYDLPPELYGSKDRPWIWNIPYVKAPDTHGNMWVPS
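Tdp1 1 nM final; 15 min RT w/ cpd; substrate 15 nM, 5 min; beads 10 ug/ml, 10 min; AlphaScreen read. Neg ctrl: no enzyme.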
TDP1 cell noCPT: qHTS for Inhibitors of human tyrosyl-DNA phosphodiesterase 1 (TDP1): qHTS in cells in absence of CPT; DT40 Tdp1-/- hTDP1 cells, no CPT, ATP luminescence, 48 h; Potency, µM (highest dose often 46.2 µM), inactives show top-dose activity change, negative = growth inhibition, most hits filed as inhibitors; 420,000 tested, 15% active; AID 686978, 2013; further: potency means the concentration at half of the fitted maximal effect; on the % scale 0 is the no-effect control and ±100 the full control effect; nearly all actives have a fitted effect of over 55% in size
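Readout: luminescence from CellTiter-Glo after 30 min in the dark at RT. Cells: DT40 Tdp1-/- with stable hTDP1, 400/well. Exposure: compounds alone, ≥48 hr, 37 °C.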
* = called active by the depositor; [ ] = dose if it differs, or a comment. Unless noted, the call rests on the fitted dose curve; in most records, active means well fitted curve in the direction sought with a large enough effect; inconclusive means small, poorly fitted or top-dose-only effect, or another doubt; inactive means no such curve, though single readings can be large; an effect the other way counts as inactive or inconclusive.

`CCOc1ccc(Cn2c(CNS(=O)(=O)c3ccc(CC)cc3)nc3cccnc32)cc1` gave TGFb SMAD3 inh inconclusive, TDP1 cell CPT inconclusive, HepG2 viability -18.6%, TDP1 block 6.6% and TDP1 cell noCPT inconclusive.
Screening COc1ccc(Cn2nnc3c(=O)[nH]c(C4CCN(C(=O)c5ccc(C)cc5)CC4)nc32)cc1OC returned TGFb SMAD3 inh -10.1%, TDP1 cell CPT inconclusive, HepG2 viability -13.5%, TDP1 block 6.1% and TDP1 cell noCPT inconclusive.
`Cc1nc(C)c(-c2csc(Nc3ccc(Cl)cn3)n2)s1` gave TGFb SMAD3 inh inconclusive, TDP1 cell CPT 18.4µM*, HepG2 viability -25.4%, IL-1B inflam inh 22.2 and TDP1 cell noCPT inconclusive.
Screening CCn1c(SCC(=O)NNC(=O)c2ccc(C)cc2)nnc1C1CC1 returned TGFb SMAD3 inh -1.5%, TDP1 cell CPT -12.8%, HepG2 viability 0.4%, IL-1B inflam inh 11.0, TDP1 block 0.7% and TDP1 cell noCPT -26.3%.
`CCOC(=O)c1sc2nc(-c3cccnc3)ccc2c1N` gave TGFb SMAD3 inh 7.6%, TDP1 cell CPT -2.9%, HepG2 viability 7.7%, IL-1B inflam inh -0.1, TDP1 block -3.6% and TDP1 cell noCPT -22.2%.
Screening O=C(NCCn1cc(SCc2ccccc2)c2ccccc21)c1cccs1 returned TGFb SMAD3 inh inconclusive, TDP1 cell CPT 14.6µM*, HepG2 viability -30.0%, TDP1 block 3.2% and TDP1 cell noCPT 7.31µM*.
Screening CCc1ccccc1Nc1ncnc2c1cnn2-c1ccc(Cl)cc1 returned TGFb SMAD3 inh 1.1%, TDP1 cell CPT 16.4µM*, HepG2 viability -17.4%, TDP1 block 5.4% and TDP1 cell noCPT inconclusive.
`O=C(NC(=S)Nc1ccc(Cl)cn1)C(c1ccccc1)c1ccccc1` gave TGFb SMAD3 inh 15.4%, TDP1 cell CPT inconclusive, HepG2 viability 7.0%, IL-1B inflam inh 0.9, TDP1 block 2.9% and TDP1 cell noCPT 23.1µM*.
`C[n+]1c(/C=C/c2ccc(F)cc2)ccc2ccccc21` gave TGFb SMAD3 inh inconclusive, TDP1 cell CPT 3.55µM*, HepG2 viability -31.0% and TDP1 cell noCPT 2.51µM*.
Screening CS(=O)(=O)Nc1ccc(C(=O)NCCSC2CCCCC2)cc1 returned TGFb SMAD3 inh -5.0%, TDP1 cell CPT inconclusive, HepG2 viability -9.3%, IL-1B inflam inh 5.4, TDP1 block 5.6% and TDP1 cell noCPT -15.2%.
For CCc1ccc(NC(=O)COC(=O)/C=C/c2ccco2)cc1 the results were TGFb SMAD3 inh -13.5%, TDP1 cell CPT inconclusive, HepG2 viability -51.7%, IL-1B inflam inh 33.7, TDP1 block 25.1µM* and TDP1 cell noCPT inconclusive.
Screening O=C(CN(C(=O)C1CSC(=O)C1)c1ccc(F)cc1)NCc1ccc2c(c1)OCO2 (stereo not given) returned TGFb SMAD3 inh -3.7%, TDP1 cell CPT 12.1%, HepG2 viability 1.9%, IL-1B inflam inh -3.9, TDP1 block 2.9% and TDP1 cell noCPT -21.2%.
`CN(CC(=O)Nc1ccccc1Cl)CC(=O)Nc1ccccc1[N+](=O)[O-]` gave TGFb SMAD3 inh 3.6%, TDP1 cell CPT inconclusive, HepG2 viability -2.2%, IL-1B inflam inh 17.3, TDP1 block 4.8% and TDP1 cell noCPT 20.6µM*.
For O=C1C=C(c2ccc3[nH]ccc3c2)C[C@@H](c2ccc(F)cc2)C1 the results were TGFb SMAD3 inh inconclusive, TDP1 cell CPT 11.6µM*, HepG2 viability -29.3%, IL-1B inflam inh -5.9, TDP1 block 1.2% and TDP1 cell noCPT inconclusive.
Screening CC(=O)c1cccc(OCc2cc(C(=O)N3CCC(N4CCCCC4)CC3)no2)c1 returned TGFb SMAD3 inh -1.1%, TDP1 cell CPT -18.6%, HepG2 viability 1.2%, IL-1B inflam inh 58.0, TDP1 block 3.7% and TDP1 cell noCPT 11.0%.
For Cc1ccc(-c2nc3cc(NC(=O)c4cc5ccccc5o4)ccc3o2)cc1 the results were TGFb SMAD3 inh 4.5%, TDP1 cell CPT -20.0%, HepG2 viability 1.9%, TDP1 block -4.8%[12.3 µM] and TDP1 cell noCPT inconclusive.
`COCC(=O)Nc1cc(C(=O)N2CCN(C3CCCC3)C(=O)C2)c2c(c1)nc(-c1ccncc1)n2C` gave TDP1 cell CPT -6.3%[9.04 µM] and TDP1 cell noCPT -9.4%.
CSc1nnc(CNC(=O)c2c(-c3ccccc3)noc2C)n1-c1ccc(F)cc1 was read as TDP1 cell CPT 3.6% and TDP1 cell noCPT -14.6%.
Screening Cc1nnc(N2CCC(C(=O)NCCc3ccccc3)CC2)c2nn(-c3ccc(Cl)cc3)c(C)c12 returned TGFb SMAD3 inh inconclusive, TDP1 cell CPT 14.6µM*, HepG2 viability -16.8%, TDP1 block 2.8% and TDP1 cell noCPT 20.6µM*.
`CC(=Nc1ccccc1O)c1sc2ccccc2c1O` gave TGFb SMAD3 inh inconclusive, TDP1 cell CPT -24.6%, HepG2 viability -87.6%, IL-1B inflam inh -1.9, TDP1 block 9.5% and TDP1 cell noCPT inconclusive.
For CCc1ccc(-c2nc3cc(NC(=O)c4cc5ccccc5cc4OC)ccc3o2)cc1 the results were TGFb SMAD3 inh 4.1%, TDP1 cell CPT inconclusive, HepG2 viability -32.4%, TDP1 block 1.3%[12.3 µM] and TDP1 cell noCPT 13µM*.
`Cc1ccn2c(CC(C)(C)C)c(-c3ccc(F)cc3)nc2c1` gave TGFb SMAD3 inh inconclusive, TDP1 cell CPT 20.6µM*, HepG2 viability -68.5%, IL-1B inflam inh 11.0 and TDP1 cell noCPT 20.6µM*.
CC(C)C(C)NC(=O)COc1ccc(-c2ccccc2)cc1 (stereo not given) was read as TGFb SMAD3 inh 7.4%, TDP1 cell CPT 18.4µM*, HepG2 viability -1.5%, IL-1B inflam inh -7.8, TDP1 block 4.0% and TDP1 cell noCPT 20.6µM*.
`Cc1ccc(OCC(=O)Nc2cc(-c3nc4cc(Cl)ccc4o3)ccc2C)c(C)c1` gave TGFb SMAD3 inh -4.9%, TDP1 cell CPT -24.4%, HepG2 viability 6.4% and TDP1 cell noCPT -11.8%.

Assay outcomes: PubChem, National Center for Advancing Translational Sciences (NCATS)
